Experimental data from PubChem BioAssay (NCATS).
Where “and” joins values, the source holds several entries; their conditions need not be identical. Equal entries are not always repeated. Records with an inconclusive call do not appear. Calls of active or inactive are those of the source. Calls follow the shape of the dose curve; as a rule, active = well fitted curve in the direction sought with a large enough effect; inconclusive = small, poorly fitted or top-dose-only effect, or another doubt; inactive = no such curve, though single readings can be large; an effect the other way counts as inactive or inconclusive.

How the values were obtained:
[1] = qHTS of pediatric cancer cell lines to identify multiple opportunities for drug repurposing: Confirmatory screen for A673 cells (AID 1347110); conditions: A673 Ewing sarcoma cell viability; series mostly up to 45.9 µM;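 also: cells exposed to compound for 48 h before the viability read; nearly all actives have a fitted effect of over 65% in size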
Method in brief: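 Concentration-response curves came straight from titrations: 11 points (0.78 nM to 46 µM) for MIPE and several concentrations (0.59 nM to 46 µM) for NPC in primary, 11 points in follow-up. Readout: ATP luminescence at 48 h.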

[2] = qHTS of pediatric cancer cell lines to identify multiple opportunities for drug repurposing: Confirmatory screen for SK-N-MC cells (AID 1347111); conditions: SK-N-MC cell viability; series mostly up to 45.9 µM;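 also: cells exposed to compound for 48 h before the readout; nearly all actives have a fitted effect of over 70% in size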
Method in brief: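 Metabolically active cells were quantified by ATP-dependent luminescence (CellTiter-Glo, 15 min at room temperature) following 48 h treatment. Cells had been plated at 500-1,000 per well and settled for 5 h beforehand.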

[3] = qHTS of pediatric cancer cell lines to identify multiple opportunities for drug repurposing: Confirmatory screen for BT-12 cells (AID 1347112); conditions: BT-12 rhabdoid tumor cells, viability; series mostly up to 45.9 µM; also: nearly all actives have a fitted effect of over 55% in size
Method in brief: (§1)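 Cells (500-1,000/well) in growth media were settled 5 h at 37 degrees C, then given compounds for 48 h. Viability was read as CellTiter-Glo luminescence. Primary runs used MIPE at 11 points (0.78 nM-46 µM) and NPC at 8 points (0.59 nM-46 µM); follow-ups used 11 points.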

[4] = qHTS of pediatric cancer cell lines to identify multiple opportunities for drug repurposing: Confirmatory screen for LAN-5 cells (AID 1347113); conditions: LAN-5 neuroblastoma cell viability; series mostly up to 45.9 µM; also: nearly all actives have a fitted effect of over 65% in size
Method in brief: as §1

[5] = qHTS of pediatric cancer cell lines to identify multiple opportunities for drug repurposing: Confirmatory screen for NB-EBc1 cells (AID 1347115); conditions: NB-EBc1 neuroblastoma cells, viability (cytotoxicity); series mostly up to 45.9 µM;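 also: cells exposed to compound for 48 h before the viability read; nearly all actives have a fitted effect of over 45% in size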
Method in brief: as §1

[6] = qHTS of pediatric cancer cell lines to identify multiple opportunities for drug repurposing: Confirmatory screen for SJ-GBM2 cells (AID 1347116); conditions: SJ-GBM2 glioblastoma cells, viability; series mostly up to 45.9 µM; also: nearly all actives have a fitted effect of over 60% in size
Method in brief: (§2)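 Viability measured as metabolically active cells via CellTiter-Glo luminescence following 48 hours of compound exposure, 11-point dilutions in confirmatory testing. 500-1,000 cells/well plated 5 hours before dosing; controls were DMSO and 2.3 µM bortezomib.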

[7] = qHTS of pediatric cancer cell lines to identify multiple opportunities for drug repurposing: Confirmatory screen for BT-37 cells (AID 1347117); conditions: BT-37 pediatric cancer cells, viability; series mostly up to 45.9 µM; also: nearly all actives have a fitted effect of over 55% in size
Method in brief: as §1

[8] = qHTS of pediatric cancer cell lines to identify multiple opportunities for drug repurposing: Confirmatory screen for TC32 cells (AID 1347118); conditions: TC32 Ewing sarcoma cells viability qHTS; series mostly up to 45.9 µM;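 also: cells exposed to compound for 48 h before the read; nearly all actives have a fitted effect of over 65% in size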
Method in brief: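 qHTS, TC32, 48 h drug treatment, CellTiter-Glo luminescence as a proxy for metabolically active cells; primary top concentration 46 µM (MIPE 11-pt, NPC 8-pt); confirmatory 11-pt.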

[9] = qHTS of pediatric cancer cell lines to identify multiple opportunities for drug repurposing: Confirmatory screen for control Hh wild type fibroblast cells (AID 1347121); conditions: viability qHTS; series mostly up to 45.9 µM; also: nearly all actives have a fitted effect of over 70% in size
Method in brief: as §1

[10] = qHTS of pediatric cancer cell lines to identify multiple opportunities for drug repurposing: Confirmatory screen for Rh18 cells (AID 1347125); conditions: Rh18 rhabdomyosarcoma cells, viability; series mostly up to 45.9 µM; also: nearly all actives have a fitted effect of over 55% in size
Method in brief: as §1

[11] = qHTS of pediatric cancer cell lines to identify multiple opportunities for drug repurposing: Confirmatory screen for Rh30 cells (AID 1347126); conditions: Rh30 rhabdomyosarcoma cell viability; series mostly up to 45.9 µM; also: nearly all actives have a fitted effect of over 55% in size
Method in brief: as §1

[12] = qHTS of pediatric cancer cell lines to identify multiple opportunities for drug repurposing: Confirmatory screen for Saos-2 cells (AID 1347127); conditions: Saos-2 osteosarcoma cell viability; series mostly up to 45.9 µM; also: nearly all actives have a fitted effect of over 60% in size
Method in brief: as §1

[13] = qHTS of pediatric cancer cell lines to identify multiple opportunities for drug repurposing: Confirmatory screen for OHS-50 cells (AID 1347128); conditions: OHS-50 osteosarcoma cells viability; series mostly up to 45.9 µM
Method in brief: as §1

[14] = qHTS of pediatric cancer cell lines to identify multiple opportunities for drug repurposing: Confirmatory screen for SK-N-SH cells (AID 1347129); conditions: SK-N-SH neuroblastoma cell viability; series mostly up to 46.1 µM;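 also: cells exposed to compound for 48 h before viability read; nearly all actives have a fitted effect of over 60% in size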
Method in brief: as §1

[15] = qHTS of pediatric cancer cell lines to identify multiple opportunities for drug repurposing: Confirmatory screen for DAOY cells (AID 1347114); conditions: DAOY medulloblastoma cells viability, cytotoxicity qHTS; series mostly up to 45.9 µM; also: nearly all actives have a fitted effect of over 65% in size
Method in brief: as §2

[16] = qHTS of pediatric cancer cell lines to identify multiple opportunities for drug repurposing: Confirmatory screen for U-2 OS cells (AID 1347122); conditions: U-2 OS osteosarcoma cell viability; series mostly up to 45.9 µM; also: nearly all actives have a fitted effect of over 65% in size
Method in brief: as §1

[17] = qHTS of pediatric cancer cell lines to identify multiple opportunities for drug repurposing: Confirmatory screen for RD cells (AID 1347124); conditions: RD rhabdomyosarcoma cell viability; series mostly up to 45.9 µM
Method in brief: as §1

Measured: Potency
Potency is read from the fitted curve at half-maximal effect.

CC(=O)Oc1cc2c(s1)CCN(C(C(=O)C1CC1)c1ccccc1F)C2 (stereo not drawn)
active: [1] 1.04 µM | [6] 4.14 µM | [11] 2.93 µM
not listed: [15] | [16] | [17]
inactive: all other assays above

CN(C)C1CCN(C(=O)c2ccc(NC(=O)Nc3nc(N4CCOCC4)nc(N4CCOCC4)n3)cc2)CC1
inactive: [11]
active: [1] 0.0737 µM | [2] 208 nM | [4] 0.261 µM | [15] 14.7 µM | [5] 16.5 µM | [6] 1.47 µM | [7] 147 nM | [8] 65.7 nM | [16] 3.69 µM | [17] 0.293 µM | [10] 0.293 µM | [12] 329 nM | [13] 0.465 µM | [14] 3.72 µM

O=C(O)c1ccc(-c2c[nH]c3ncc(-c4ccccc4)cc23)cc1C1CCCC1
active: [2] 9270 nM
not listed: [14] | [16]
inactive: all other assays above

N[C@@]1(C(=O)O)CS(=O)(=O)[C@H]2[C@H](C(=O)O)[C@H]21
active: [2] 46.5 nM | [7] 737 nM | [8] 52.2 nM | [12] 1310 nM | [13] 0.928 µM
not listed: [3] | [4] | [6]
inactive: all other assays above

COc1ncc(-c2ccc3nccc(-c4ccnnc4)c3c2)cc1NS(=O)(=O)c1ccc(F)cc1F
active: [1] 0.208 µM | [2] 32.9 nM | [4] 0.0737 µM | [5] 8.27 µM | [7] 465 nM | [8] 36.9 nM | [10] 0.104 µM | [11] 0.0414 µM | [12] 46.5 nM | [13] 0.233 µM | [14] 0.187 µM
inactive: [17]

O=C1c2ccccc2-[n+]2ccc3c([nH]c4ccccc43)c21
inactive: [14]
active: [1] 2.93 µM | [3] 2.93 µM | [4] 0.827 µM | [15] 1.85 µM | [5] 2.61 µM | [6] 2.61 µM | [7] 1040 nM | [8] 1310 nM | [9] 7.37 µM | [16] 1.17 µM | [17] 1.65 µM | [10] 2.33 µM | [11] 2.93 µM | [12] 928 nM | [13] 1.65 µM

CC1(C)CCC[C@@]2(C)[C@@H]1CC[C@@]1(C)OC(=O)C[C@H]21
active: [2] 26100 nM | [11] 0.0185 µM
not listed: [6] | [8] | [17]
inactive: all other assays above

Oc1ccc(C2CCN(c3ccnc4ccccc34)CC2)cc1O
inactive: [10] | [12]
active: [1] 2.61 µM | [2] 18500 nM | [3] 13.1 µM | [15] 5.85 µM | [5] 14.7 µM | [6] 1.17 µM | [8] 9270 nM | [9] 7.37 µM | [16] 2.93 µM | [17] 0.928 µM | [14] 20.9 µM

COc1cc(N2CCC(N3CCN(C)CC3)CC2)ccc1Nc1ncc(Cl)c(Nc2ccccc2S(=O)(=O)C(C)C)n1
active: [1] 3.29 µM | [2] 657 nM | [4] 0.185 µM | [15] 16.5 µM | [5] 14.7 µM | [6] 23.3 µM | [7] 14700 nM | [8] 1850 nM | [9] 20.8 µM | [16] 0.465 µM | [17] 1.04 µM | [10] 3.29 µM | [11] 0.737 µM | [12] 1850 nM | [13] 2.33 µM | [14] 0.833 µM

CC[C@]1(O)C[C@@H]2CN(CCc3c([nH]c4ccccc34)[C@@](C(=O)OC)(c3cc4c(cc3OC)N(C)[C@H]3[C@@](O)(C(=O)OC)[C@H](OC(C)=O)[C@]5(CC)C=CCN6CC[C@]43[C@@H]65)C2)C1
inactive: [9]
active: [1] 32.9 nM and 36.9 nM | [2] 657 nM and 737 nM | [3] 1.65 µM and 1.85 µM | [4] 2.33 µM | [15] 208 nM and 233 nM | [7] 737 nM and 1.17 µM | [8] 465 nM and 827 nM | [16] 369 nM and 1.17 µM | [17] 1.17 µM | [12] 657 nM and 1.17 µM | [14] 0.148 µM

CO[C@H]1C(=O)[C@]2(C)[C@@H](OC)C[C@H]3OC[C@@]3(OC(C)=O)[C@H]2[C@H](OC(=O)c2ccccc2)[C@]2(O)C[C@H](OC(=O)[C@H](O)[C@@H](NC(=O)OC(C)(C)C)c3ccccc3)C(C)=C1C2(C)C
active: [1] 0.0059 µM | [2] 3.3 nM | [8] 3.3 nM | [16] 0.0185 µM | [12] 14.7 nM | [13] 0.0165 µM
inactive: [4] | [5] | [6] | [9] | [11]

O=C(O)c1ccc(-c2cc3cccnc3c(-c3ccc4nonc4c3)n2)cc1
active: [1] 0.928 µM | [2] 2330 nM | [3] 4.14 µM | [8] 2610 nM | [17] 7.37 µM | [12] 5220 nM | [13] 6.57 µM
inactive: [14]

NS(=O)(=O)c1cccc2c1C(=O)c1cccc(O)c1C2=O
inactive: [5]
active: [1] 2.33 µM | [2] 2930 nM | [3] 1.04 µM | [4] 1.85 µM | [15] 2.33 µM | [6] 4.14 µM | [7] 737 nM | [8] 827 nM | [9] 2.93 µM | [16] 1.04 µM | [10] 2.33 µM | [11] 2.93 µM | [12] 928 nM | [13] 2.93 µM | [14] 2.09 µM

CC(C)n1nc(-c2ccc3oc(N)nc3c2)c2c(N)ncnc21
active: [1] 0.147 µM | [2] 73.7 nM | [3] 0.117 µM | [4] 0.131 µM | [15] 5.85 µM | [6] 0.165 µM | [7] 36.9 nM | [8] 46.5 nM | [16] 0.0928 µM | [17] 0.208 µM | [10] 1.65 µM | [11] 0.293 µM | [12] 233 nM | [13] 3.69 µM | [14] 0.59 µM

CNC1CCC(N(Cc2cccc(-c3ccncc3)c2)C(=O)c2sc3c(F)ccc(F)c3c2Cl)CC1 (stereo not drawn)
inactive: [5] | [10] | [14]
active: [1] 20.8 µM | [2] 11700 nM | [15] 20.8 µM | [7] 20800 nM | [8] 13100 nM | [11] 23.3 µM

OC[C@H]1O[C@@H](n2cnc3c2NC=NC[C@@H]3O)C[C@H]1O
active: [1] 1.04 µM | [2] 8270 nM | [8] 8270 nM
not listed: [6] | [7]
inactive: all other assays above

CCc1ccc(OCc2ccccc2C(=O)Nc2ccc3nc(C)cc(N)c3c2)cc1
inactive: [11]
active: [1] 3.69 µM | [2] 827 nM | [3] 9.27 µM | [4] 7.37 µM | [5] 8.27 µM | [6] 11.7 µM | [7] 7370 nM | [8] 1170 nM | [9] 9.27 µM | [16] 8.27 µM | [17] 8.27 µM | [10] 8.27 µM | [12] 9270 nM | [13] 9.27 µM | [14] 8.33 µM

CC1(C)O[C@H]2C[C@@H]3[C@H]4CCC5=CC(=O)C=C[C@]5(C)[C@@]4(F)[C@@H](O)C[C@]3(C)[C@]2(C(=O)CO)O1
not listed: [5] | [8] | [9]
inactive: all other assays above

CO[C@H]1C=CC=C(C)C(=O)NC2=CC(=O)C(NCCN(C)C)=C(C[C@@H](C)C[C@H](OC)[C@@H](O)[C@@H](C)C=C(C)[C@@H]1OC(N)=O)C2=O
inactive: [4] | [6] | [9] | [17] | [12] | [13]
active: [1] 16.5 µM | [2] 827 nM | [15] 18.5 µM | [7] 1170 nM | [10] 1.85 µM | [11] 3.29 µM

CCOc1ccc(Nc2nc(-c3c(C)nc4ccccn34)cs2)cc1
inactive: [9] | [10] | [11]
active: [1] 0.131 µM | [2] 92.8 nM | [4] 1.47 µM | [15] 0.0465 µM | [7] 293 nM | [8] 117 nM | [16] 0.165 µM

Nc1ncnc2c1ncn2[C@@H]1O[C@@H](CO)[C@H](O)[C@H]1O
not listed: [9]
inactive: all other assays above
